Measurements reported in the supplement of paper PMC11001985.
Unmarked numbers belong to inactive results.

Compound: C#CCNC(=O)CCSSCCC(=O)NCCc1ccc(C=O)c(C=O)c1
Test: lysine labeling ratio R10:1 (500 µM / 50 µM probe), SILAC-ABPP in living cells; higher = lower intrinsic lysine reactivity toward the probe, active = 2 or less
Conditions: HeLa; probe concentrations 500 vs 50 µM
Method in brief: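 Forward and reverse SILAC label swaps were used with living light and heavy HeLa cells in PBS at room temperature, which were given an alkyne-tagged, disulfide-linked lysine probe at 50 µM or 500 µM. R is the per-lysine filtered median high-probe/low-probe MS1 peptide ratio, with the median then taken across both swap directions. Values are limited to 20.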

Chain of UniProt P05783 (P05783 whole entry): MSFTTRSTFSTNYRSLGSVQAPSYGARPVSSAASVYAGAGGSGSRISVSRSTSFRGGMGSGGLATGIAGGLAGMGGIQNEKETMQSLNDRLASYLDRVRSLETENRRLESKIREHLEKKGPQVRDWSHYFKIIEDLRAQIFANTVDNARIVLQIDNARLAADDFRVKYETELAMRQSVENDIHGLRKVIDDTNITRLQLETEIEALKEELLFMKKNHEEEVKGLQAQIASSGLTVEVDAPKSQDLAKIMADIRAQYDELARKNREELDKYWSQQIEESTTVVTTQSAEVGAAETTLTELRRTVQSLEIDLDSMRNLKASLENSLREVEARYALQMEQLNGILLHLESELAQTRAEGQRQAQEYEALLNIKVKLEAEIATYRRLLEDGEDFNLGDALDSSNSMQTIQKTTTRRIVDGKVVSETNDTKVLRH
Chain of UniProt P02533 (P02533 whole entry): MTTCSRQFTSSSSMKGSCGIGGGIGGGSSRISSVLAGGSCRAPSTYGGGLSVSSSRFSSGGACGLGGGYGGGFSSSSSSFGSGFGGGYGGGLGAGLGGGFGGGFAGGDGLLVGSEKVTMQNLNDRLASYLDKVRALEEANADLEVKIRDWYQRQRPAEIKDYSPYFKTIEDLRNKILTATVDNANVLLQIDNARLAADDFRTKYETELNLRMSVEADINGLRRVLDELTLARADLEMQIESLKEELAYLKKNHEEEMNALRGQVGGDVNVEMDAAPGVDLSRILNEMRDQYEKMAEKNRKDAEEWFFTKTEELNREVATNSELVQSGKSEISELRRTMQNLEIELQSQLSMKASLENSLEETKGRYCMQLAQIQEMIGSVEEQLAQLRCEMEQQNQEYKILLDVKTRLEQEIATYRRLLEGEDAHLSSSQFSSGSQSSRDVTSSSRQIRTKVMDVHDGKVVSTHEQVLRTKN
Chain of UniProt P49184 (P49184 whole entry): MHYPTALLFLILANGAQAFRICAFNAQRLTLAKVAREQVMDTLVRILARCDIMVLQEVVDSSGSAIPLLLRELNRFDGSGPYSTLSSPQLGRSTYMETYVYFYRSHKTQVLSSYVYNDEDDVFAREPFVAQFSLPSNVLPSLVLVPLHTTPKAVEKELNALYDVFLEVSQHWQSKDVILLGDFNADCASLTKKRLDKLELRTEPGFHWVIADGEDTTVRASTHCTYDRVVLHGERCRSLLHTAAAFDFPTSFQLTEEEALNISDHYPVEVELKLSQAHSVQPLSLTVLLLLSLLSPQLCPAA
Chain of UniProt O43854 (O43854 whole entry): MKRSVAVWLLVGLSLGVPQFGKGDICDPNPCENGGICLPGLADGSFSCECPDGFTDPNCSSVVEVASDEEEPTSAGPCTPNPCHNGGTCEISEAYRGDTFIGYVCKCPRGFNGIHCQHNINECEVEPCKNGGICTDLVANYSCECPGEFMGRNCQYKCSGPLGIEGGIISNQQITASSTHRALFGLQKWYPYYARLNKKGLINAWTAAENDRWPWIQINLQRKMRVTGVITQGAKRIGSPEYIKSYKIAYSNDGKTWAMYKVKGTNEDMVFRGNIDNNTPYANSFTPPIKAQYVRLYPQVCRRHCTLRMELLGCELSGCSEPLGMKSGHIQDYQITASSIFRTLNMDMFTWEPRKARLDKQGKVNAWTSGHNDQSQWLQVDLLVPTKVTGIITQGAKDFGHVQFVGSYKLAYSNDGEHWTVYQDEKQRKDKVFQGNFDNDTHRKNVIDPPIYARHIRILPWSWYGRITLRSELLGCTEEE
Chain of UniProt P52565 (P52565 whole entry): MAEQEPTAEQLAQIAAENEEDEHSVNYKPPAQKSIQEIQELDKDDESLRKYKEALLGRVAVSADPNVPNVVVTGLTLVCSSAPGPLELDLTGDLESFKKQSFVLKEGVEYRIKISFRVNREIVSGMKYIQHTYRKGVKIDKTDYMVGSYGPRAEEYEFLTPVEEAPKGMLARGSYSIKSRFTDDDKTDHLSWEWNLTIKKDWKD
Chain of UniProt P46940 (P46940 whole entry): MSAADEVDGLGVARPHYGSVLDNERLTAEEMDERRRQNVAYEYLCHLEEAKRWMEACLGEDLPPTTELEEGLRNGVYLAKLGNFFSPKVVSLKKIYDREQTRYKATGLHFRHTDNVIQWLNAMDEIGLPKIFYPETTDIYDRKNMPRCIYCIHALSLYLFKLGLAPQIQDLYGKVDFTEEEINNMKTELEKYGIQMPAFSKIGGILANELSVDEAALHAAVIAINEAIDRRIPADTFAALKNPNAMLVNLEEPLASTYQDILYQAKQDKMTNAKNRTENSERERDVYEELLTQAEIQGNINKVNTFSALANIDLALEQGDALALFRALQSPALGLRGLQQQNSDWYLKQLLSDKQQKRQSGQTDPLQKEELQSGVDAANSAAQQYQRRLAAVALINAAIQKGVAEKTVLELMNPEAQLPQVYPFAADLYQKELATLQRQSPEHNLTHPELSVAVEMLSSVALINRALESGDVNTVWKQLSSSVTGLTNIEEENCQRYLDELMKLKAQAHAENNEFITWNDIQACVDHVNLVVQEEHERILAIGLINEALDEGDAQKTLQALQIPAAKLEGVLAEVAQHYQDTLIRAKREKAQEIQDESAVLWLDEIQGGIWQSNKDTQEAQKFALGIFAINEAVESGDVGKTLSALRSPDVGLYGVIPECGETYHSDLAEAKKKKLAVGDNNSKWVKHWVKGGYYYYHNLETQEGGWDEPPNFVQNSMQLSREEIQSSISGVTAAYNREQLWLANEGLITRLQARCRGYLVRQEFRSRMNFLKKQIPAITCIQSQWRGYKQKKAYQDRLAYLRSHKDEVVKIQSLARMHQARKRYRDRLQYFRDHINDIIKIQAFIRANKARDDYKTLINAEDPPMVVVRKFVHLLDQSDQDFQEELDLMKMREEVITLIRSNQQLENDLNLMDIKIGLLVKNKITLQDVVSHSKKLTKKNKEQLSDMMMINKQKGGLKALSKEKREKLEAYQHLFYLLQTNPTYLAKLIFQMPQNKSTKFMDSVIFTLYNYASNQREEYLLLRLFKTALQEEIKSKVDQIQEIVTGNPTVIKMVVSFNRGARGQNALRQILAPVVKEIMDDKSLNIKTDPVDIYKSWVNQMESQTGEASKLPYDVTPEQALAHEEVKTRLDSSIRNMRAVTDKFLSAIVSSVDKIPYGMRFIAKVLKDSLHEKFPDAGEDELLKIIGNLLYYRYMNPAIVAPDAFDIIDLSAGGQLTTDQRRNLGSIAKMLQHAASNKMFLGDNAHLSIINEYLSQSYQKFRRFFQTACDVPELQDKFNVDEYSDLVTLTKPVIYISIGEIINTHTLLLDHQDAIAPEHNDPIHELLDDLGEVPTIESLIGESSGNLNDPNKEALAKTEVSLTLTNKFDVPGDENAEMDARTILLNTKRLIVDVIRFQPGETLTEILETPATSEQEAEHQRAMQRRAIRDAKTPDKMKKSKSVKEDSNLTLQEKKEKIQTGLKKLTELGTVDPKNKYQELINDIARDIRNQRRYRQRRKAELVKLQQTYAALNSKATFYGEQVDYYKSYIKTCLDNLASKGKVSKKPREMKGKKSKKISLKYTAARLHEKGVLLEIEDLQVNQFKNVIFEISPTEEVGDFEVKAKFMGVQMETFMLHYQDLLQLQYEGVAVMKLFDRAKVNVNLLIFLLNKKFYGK
Chain of UniProt Q12913 (Q12913 whole entry): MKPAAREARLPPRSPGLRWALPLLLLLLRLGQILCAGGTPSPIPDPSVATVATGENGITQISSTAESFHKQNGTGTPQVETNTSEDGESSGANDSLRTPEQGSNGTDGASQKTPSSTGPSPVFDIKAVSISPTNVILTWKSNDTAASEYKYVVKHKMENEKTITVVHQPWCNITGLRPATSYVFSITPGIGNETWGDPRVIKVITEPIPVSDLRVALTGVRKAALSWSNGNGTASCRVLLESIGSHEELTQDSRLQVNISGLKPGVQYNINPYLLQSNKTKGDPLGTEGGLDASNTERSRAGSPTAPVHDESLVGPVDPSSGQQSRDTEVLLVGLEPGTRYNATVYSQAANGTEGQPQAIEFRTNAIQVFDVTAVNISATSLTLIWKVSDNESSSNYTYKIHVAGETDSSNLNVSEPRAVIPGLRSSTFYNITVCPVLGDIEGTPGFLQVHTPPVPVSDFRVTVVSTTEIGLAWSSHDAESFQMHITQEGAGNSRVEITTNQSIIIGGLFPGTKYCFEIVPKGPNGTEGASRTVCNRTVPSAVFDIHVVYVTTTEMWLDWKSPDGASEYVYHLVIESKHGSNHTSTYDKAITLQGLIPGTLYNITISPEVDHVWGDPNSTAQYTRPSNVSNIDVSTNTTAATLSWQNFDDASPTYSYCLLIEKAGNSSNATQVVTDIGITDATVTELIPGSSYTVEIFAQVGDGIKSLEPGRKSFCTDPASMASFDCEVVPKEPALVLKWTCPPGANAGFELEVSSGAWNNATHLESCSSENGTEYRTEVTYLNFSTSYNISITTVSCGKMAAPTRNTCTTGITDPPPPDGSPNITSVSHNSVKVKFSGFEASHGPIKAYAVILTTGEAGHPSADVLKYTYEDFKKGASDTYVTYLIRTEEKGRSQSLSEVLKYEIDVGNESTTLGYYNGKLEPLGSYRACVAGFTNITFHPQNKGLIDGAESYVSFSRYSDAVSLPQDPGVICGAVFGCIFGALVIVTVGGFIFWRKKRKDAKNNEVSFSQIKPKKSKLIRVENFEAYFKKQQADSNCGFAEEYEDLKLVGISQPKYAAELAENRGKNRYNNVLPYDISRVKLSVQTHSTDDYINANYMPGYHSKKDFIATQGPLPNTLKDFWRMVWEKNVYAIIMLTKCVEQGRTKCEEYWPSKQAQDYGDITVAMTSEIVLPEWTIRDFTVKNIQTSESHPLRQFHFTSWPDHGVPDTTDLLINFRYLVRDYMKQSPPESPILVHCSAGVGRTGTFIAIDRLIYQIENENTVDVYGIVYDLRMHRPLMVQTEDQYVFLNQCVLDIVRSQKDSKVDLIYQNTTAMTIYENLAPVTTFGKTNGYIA
Chain of UniProt P62937 (P62937 whole entry, looked up): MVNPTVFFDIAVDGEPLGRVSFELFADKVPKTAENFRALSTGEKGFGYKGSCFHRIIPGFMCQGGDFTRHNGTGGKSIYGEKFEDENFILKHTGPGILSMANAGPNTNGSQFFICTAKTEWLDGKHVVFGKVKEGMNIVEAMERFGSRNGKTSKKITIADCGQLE

Row | Target | lysine labeling ratio R10:1
1 | UniProt P05787 (lysine site: K8) | 5.03
2 | UniProt Q96TA1 (lysine site: K322) | 5.91
3 | PTPRS (lysine site: K370) (UniProt Q13332) | 2.37
4 | NSUN2 (lysine site: K28) (UniProt Q08J23) | 2.49
5 | ARHGDIA (lysine site: K43) (UniProt P52565) | 1.51 (active)
6 | IQGAP1 (lysine site: K104) (UniProt P46940) | 2.32
7 | LDHB (lysine site: K156) (UniProt P07195) | 6.77
8 | UniProt Q15149 (lysine site: K2129) | 3.49
9 | KRT18 (lysine site: K247) (UniProt P05783) | 7.86
10 | UniProt Q6NZI2 (lysine site: K299) | 4.52
11 | UniProt Q9UHN6 (lysine site: K376) | 3.02
12 | ULBP2 (lysine site: K116) (UniProt Q9BZM5) | 5.14
13 | KRT18 (lysine site: K372) (UniProt P05783) | 2.29
14 | SPTAN1 (lysine site: K296) (UniProt Q13813) | 2.12
15 | NOTCH2 (lysine site: K1350) (UniProt Q04721) | 2.12
16 | HNRNPU (lysine site: K697) (UniProt Q00839) | 0.915 (active)
17 | FAT1 (lysine site: K369) (UniProt Q14517) | 1.01 (active)
18 | UniProt P62333 (lysine site: K298) | 1.53 (active)
19 | RPL14 (lysine site: K103) (UniProt P50914) | 3.31
20 | PTPRJ (lysine site: K876) (UniProt Q12913) | 3.12
21 | CCT4 (lysine site: K29) (UniProt P50991) | 1.71 (active)
22 | UniProt P02533 (lysine site: K297) | 2.74
23 | G6PD (lysine site: K432) (UniProt P11413) | 1.85 (active)
24 | PPIA (lysine site: K133) (UniProt P62937) | 2.46

Row | Target | lysine labeling ratio R10:1
25 | ITGB1 (lysine site: K105) (UniProt P05556) | 6.92
26 | UniProt P62829 (lysine site: K75) | 4.96
27 | RPS19 (lysine site: K77) (UniProt P39019) | 2.89
28 | TFRC (lysine site: K161) (UniProt P02786) | 6.73
29 | UniProt P14618 (lysine site: K498) | 1.49 (active)
30 | TSPAN6 (lysine site: K146) (UniProt O43657) | 1.28 (active)
31 | EEF1G (lysine site: K132) (UniProt P26641) | 1.81 (active)
32 | UniProt P05187 (lysine site: K262) | 0.97 (active)
33 | UniProt Q15800 (lysine site: K284) | 1.82 (active)
34 | LPL (lysine site: K265) (UniProt P06858) | 1.86 (active)
35 | MAP4 (lysine site: K959) (UniProt P27816) | 3.23
36 | DNASE1L1 (lysine site: K33) (UniProt P49184) | 11
37 | EDIL3 (lysine site: K290) (UniProt O43854) | 2.39
38 | FLOT1 (lysine site: K285) (UniProt O75955) | 1.67 (active)
39 | PAICS (lysine site: K247) (UniProt P22234) | 1.41 (active)
40 | COL5A1 (lysine site: K164) (UniProt P20908) | 3.25
41 | LAMC1 (lysine site: K1191) (UniProt P11047) | 2.51
42 | UniProt P02533 (lysine site: K293) | 2.74
43 | HDGF (lysine site: K197) (UniProt P51858) | 2.54
44 | HSP90B1 (lysine site: K547) (UniProt P14625) | 3.04
45 | MSN (lysine site: K313) (UniProt P26038) | 5.6
46 | CELSR2 (lysine site: K1846) (UniProt Q9HCU4) | 3.09
47 | CD44 (lysine site: K158) (UniProt P16070) | 4.38
